# Assay results published in PubChem BioAssay.
# Activity calls are given as the source filed them.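 Rule for the calls, unless noted: active = GFP response above 150% of the DMSO level; inconclusive = fewer than 70 events counted for a yeast strain; inactive = the rest.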
# Key:
# [1] = RPL19A-GFP modulators, yeast TOR pathway, confirmation, cell-based, S. cerevisiae, flow cytometry, cherry picks, mother/daughter gates (AID 2270;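 active = GFP response below 50% of the DMSO control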); details: S. cerevisiae RPL19A-GFP strain, 3 h, at 10 µM, stronger effect = lower value, 100 = same GFP as DMSO wells
# [2] = LAP4-GFP expression modulators in yeast, confirmation, cell-based, cherry picks, flow cytometry, mother/daughter gates (AID 2271;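 active = GFP response above 150% of the DMSO control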;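 note: ratio of sample to DMSO plate mean so 100% equals DMSO level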); details: S. cerevisiae LAP4-GFP strain, 3 h, at 10 µM, stronger effect = higher value
# [3] = modulators of CIT2-GFP expression in yeast, confirmation, S. cerevisiae, GFP fusion, cherry picks, mother/daughter gates (AID 2274); details: S. cerevisiae CIT2-GFP strain, flow cytometry, 3 h, at 10 µM, stronger effect = higher value
# [4] = inhibitors of CD8+ T cell-vesicle binding, pilot screen, LFA-1/ICAM-1 modulator project, MLPCN validation set, flow cytometry (AID 2523;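 active = response below a set limit, under 55% cells CD8-positive and vesicle-bound, and CD8 cells' 90th-percentile brightness under 279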;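 for vesicle binding response: mean PE anti-B7-1 fluorescence of CD8+ cells relative to row control; 100% = QL9-loaded vesicles with DMSO vehicle in the same plate row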); details: 2C mouse CD8+ T cells, at 7 µM, stronger effect = lower value; double positive events: measured here: CD8+/vesicle+ event percentage
# [5] = superoxide lowering in aged yeast cells, pilot screen, validation compound set (AID 2706;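 active = superoxide response below 65% of plate, a cut near 3 SD across the whole screen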;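 note: yeast exposed to compound for one week at 30 degrees C before staining; 100% = mean of all compound wells on the same plate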); details: S. cerevisiae aging, superoxide DHE fluorescence; at 10 µM; stronger effect = lower value
# [6] = biological target: Beta-adrenergic receptor kinase 1 (Homo sapiens) (UniProt P25098); assay: GRK2 binders displacing RNA aptamer, biochemical, validation, human GRK2, bead flow cytometry (AID 488806;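 active = aptamer binding inhibition above 30%, about 3 SD of noise from non-fluorescent compounds; inactive = inhibition at or below 30%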); details: bead-bound GRK2, FAM-aptamer displacement, at 10 µM, stronger effect = higher value
# [7] = biological target: AP-2 complex subunit beta (Homo sapiens) (UniProt P63010); assay: inhibitors of arrestin peptide binding to AP2, pilot screen, biochemical, validation set, GST-AP2 beads, flow cytometry (AID 504541;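 active = inhibition above 54%, about 3 SD of non-fluorescent compounds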;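 note: AP2 carries R879A mutation and is captured from E. coli lysate; bead-bound FITC arrestin peptide fluorescence measuring arrestin peptide binding to AP2; 0% = DMSO wells and 100% = excess unlabeled arrestin peptide control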); details: FITC arrestin peptide, at 10 µM, stronger effect = higher value
# [8] = yeast V-ATPase proton transport modulators, S. cerevisiae, pHLuorin, HTS validation (AID 504600; in the data active = response above about 15%;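 note: plate controls were DMSO for no effect and reference compound for full effect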); details: S. cerevisiae pHLuorin cytosolic pH, at 10 µM, stronger effect = higher value
# [9] = system: anti-desmoglein-3 scFv antibody binding to human DSG3; assay: inhibitors of anti-DSG3 scFv binding to DSG3, pilot screen, biochemical, validation compound set, bead-based, flow cytometry (AID 588368;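 active = binding below the plate cutoff, the plate median minus 3 SD, with a reading above zero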;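 note: signal is the median channel fluorescence of bead-bound GFP antibody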); details: Protein G beads, DSG3-Fc, scFv-GFP binding, at 10 µM, stronger effect = lower value
# [10] = system: Botulinum neurotoxin type F light chain protease (Clostridium botulinum); assay: Botulinum neurotoxin type F light chain protease inhibition, multiplex microsphere flow cytometry, validation set (AID 588459; call rule not given here); details: multiplex microsphere protease substrate cleavage assay, at 10 µM, stronger effect = higher value
# [11] = biological target: Botulinum neurotoxin type A (Clostridium botulinum) (UniProt P0DPI0); assay: BoNT/A light chain protease inhibitors, biochemical, multiplex microsphere flow cytometry, validation set (AID 588460; call rule not given here); details: at 10 µM, stronger effect = higher value
# [12] = biological target: Lethal factor (Bacillus anthracis) (UniProt P15917); assay: Lethal factor protease inhibitors, Bacillus anthracis, multiplex microsphere cleavage assay, validation set (AID 588461; call rule not given here); details: flow cytometry, at 10 µM, stronger effect = higher value
# [13] = inhibitors of fungal efflux pumps CDR1, CDR2, MDR1, pilot screen, validation compound set, multiplex, phenotypic (AID 588506;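 active = efflux inhibition above 0.42, the validation set average plus 4 SD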;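 note: Nile Red retained in cells so higher fluorescence means more efflux inhibition; 0 = negative control wells and 1 = enniatin B 25 µM full block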); details: S. cerevisiae pump-expressing triplex, Nile Red efflux flow cytometry; at 10 µM; stronger effect = higher value
# [14] = promoters of myeloid differentiation in arrested cells, primary screen, cell-based, GFP/MAC1 double positive, flow cytometry, validation set (AID 588685;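 active = differentiation response of at least 50%, scaled between solvent and reference control, from cells with both markers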;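 note: compound exposure lasts four days before antibody staining and flow analysis; 0% = DMSO wells and 100% = 5 µM fulvestrant positive control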); details: ER-HoxA9 marrow cells, stronger effect = higher value
# [15] = measured here: daughter cell gate
# [16] = measured here: mother cell gate
# [17] = measured here: daughter cell gate response
# [18] = measured here: mother cell gate response
# Sequence of Botulinum neurotoxin type A (Clostridium botulinum) (P0DPI0 whole entry, looked up): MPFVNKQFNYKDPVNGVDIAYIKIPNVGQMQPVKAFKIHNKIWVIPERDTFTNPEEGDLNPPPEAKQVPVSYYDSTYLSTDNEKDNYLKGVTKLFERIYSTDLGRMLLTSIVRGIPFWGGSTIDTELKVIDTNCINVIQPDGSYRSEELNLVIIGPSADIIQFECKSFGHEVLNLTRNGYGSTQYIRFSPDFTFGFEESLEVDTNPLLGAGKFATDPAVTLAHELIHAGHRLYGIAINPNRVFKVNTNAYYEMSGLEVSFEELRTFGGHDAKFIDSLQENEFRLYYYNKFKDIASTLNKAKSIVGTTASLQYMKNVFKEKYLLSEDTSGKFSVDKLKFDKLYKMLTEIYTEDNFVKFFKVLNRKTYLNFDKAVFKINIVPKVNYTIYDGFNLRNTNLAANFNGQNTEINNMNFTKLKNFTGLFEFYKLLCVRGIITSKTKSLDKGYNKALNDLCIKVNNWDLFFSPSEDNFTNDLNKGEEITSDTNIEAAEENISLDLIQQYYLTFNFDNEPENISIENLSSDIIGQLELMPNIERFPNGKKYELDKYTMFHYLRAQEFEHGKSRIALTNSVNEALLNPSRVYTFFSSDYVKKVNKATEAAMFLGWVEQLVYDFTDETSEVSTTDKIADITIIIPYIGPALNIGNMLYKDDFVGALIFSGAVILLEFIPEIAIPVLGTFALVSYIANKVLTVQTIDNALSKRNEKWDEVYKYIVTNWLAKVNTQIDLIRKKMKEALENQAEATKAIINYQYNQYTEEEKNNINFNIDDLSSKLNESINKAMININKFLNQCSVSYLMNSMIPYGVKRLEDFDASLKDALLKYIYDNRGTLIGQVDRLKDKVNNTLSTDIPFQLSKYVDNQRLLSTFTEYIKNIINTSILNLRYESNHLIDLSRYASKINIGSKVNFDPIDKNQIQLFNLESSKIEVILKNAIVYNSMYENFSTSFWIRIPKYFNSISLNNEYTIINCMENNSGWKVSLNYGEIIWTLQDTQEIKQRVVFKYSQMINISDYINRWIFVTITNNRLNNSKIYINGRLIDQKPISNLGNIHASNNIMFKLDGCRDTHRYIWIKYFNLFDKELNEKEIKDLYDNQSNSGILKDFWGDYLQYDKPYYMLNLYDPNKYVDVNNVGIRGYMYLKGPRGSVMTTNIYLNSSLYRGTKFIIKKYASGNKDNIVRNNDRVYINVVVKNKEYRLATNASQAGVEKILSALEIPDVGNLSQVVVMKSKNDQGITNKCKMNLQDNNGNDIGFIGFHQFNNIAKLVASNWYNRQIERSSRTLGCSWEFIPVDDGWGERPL
# Sequence of Beta-adrenergic receptor kinase 1 (Homo sapiens) (P25098 whole entry, looked up): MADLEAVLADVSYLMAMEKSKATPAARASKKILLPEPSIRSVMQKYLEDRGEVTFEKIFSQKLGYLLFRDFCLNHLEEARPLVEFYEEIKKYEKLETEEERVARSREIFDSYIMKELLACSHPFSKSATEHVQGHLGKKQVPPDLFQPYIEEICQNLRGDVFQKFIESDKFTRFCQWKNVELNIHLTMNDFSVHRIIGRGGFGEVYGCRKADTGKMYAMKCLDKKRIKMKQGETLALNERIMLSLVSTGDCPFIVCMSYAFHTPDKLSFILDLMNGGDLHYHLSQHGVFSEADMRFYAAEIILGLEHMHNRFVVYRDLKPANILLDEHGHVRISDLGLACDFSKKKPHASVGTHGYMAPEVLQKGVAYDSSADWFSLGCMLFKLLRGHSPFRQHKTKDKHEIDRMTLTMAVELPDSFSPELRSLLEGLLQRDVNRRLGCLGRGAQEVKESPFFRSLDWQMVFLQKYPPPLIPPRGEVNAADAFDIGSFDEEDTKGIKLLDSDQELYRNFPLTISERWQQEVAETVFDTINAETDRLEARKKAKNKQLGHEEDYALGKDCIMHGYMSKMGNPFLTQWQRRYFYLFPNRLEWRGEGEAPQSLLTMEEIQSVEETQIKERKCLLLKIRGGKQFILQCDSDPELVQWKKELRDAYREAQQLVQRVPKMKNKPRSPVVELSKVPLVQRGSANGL
# Sequence of Lethal factor (Bacillus anthracis) (P15917 whole entry, looked up): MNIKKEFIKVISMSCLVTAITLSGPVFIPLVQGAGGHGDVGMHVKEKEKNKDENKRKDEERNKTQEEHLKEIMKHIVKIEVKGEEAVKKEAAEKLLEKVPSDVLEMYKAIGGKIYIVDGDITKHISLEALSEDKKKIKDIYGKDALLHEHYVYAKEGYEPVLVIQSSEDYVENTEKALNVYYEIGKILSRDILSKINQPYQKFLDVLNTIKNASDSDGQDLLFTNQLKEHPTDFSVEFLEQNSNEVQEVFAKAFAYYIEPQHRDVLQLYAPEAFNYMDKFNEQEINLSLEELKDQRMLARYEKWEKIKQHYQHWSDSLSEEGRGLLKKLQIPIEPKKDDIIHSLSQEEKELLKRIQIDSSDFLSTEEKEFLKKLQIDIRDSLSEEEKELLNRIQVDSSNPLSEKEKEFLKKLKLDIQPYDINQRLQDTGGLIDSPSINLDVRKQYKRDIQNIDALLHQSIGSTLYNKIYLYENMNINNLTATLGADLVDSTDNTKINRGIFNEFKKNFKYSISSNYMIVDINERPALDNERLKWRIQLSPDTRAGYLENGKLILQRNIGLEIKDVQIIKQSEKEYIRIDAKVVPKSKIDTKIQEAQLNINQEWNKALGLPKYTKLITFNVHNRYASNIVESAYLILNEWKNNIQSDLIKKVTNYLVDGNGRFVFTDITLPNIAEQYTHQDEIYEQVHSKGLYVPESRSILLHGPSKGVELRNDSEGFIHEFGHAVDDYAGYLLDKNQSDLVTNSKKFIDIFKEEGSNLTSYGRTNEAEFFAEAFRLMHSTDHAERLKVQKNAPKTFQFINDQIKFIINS
# Sequence of AP-2 complex subunit beta (Homo sapiens) (P63010 whole entry, looked up, one chain of several): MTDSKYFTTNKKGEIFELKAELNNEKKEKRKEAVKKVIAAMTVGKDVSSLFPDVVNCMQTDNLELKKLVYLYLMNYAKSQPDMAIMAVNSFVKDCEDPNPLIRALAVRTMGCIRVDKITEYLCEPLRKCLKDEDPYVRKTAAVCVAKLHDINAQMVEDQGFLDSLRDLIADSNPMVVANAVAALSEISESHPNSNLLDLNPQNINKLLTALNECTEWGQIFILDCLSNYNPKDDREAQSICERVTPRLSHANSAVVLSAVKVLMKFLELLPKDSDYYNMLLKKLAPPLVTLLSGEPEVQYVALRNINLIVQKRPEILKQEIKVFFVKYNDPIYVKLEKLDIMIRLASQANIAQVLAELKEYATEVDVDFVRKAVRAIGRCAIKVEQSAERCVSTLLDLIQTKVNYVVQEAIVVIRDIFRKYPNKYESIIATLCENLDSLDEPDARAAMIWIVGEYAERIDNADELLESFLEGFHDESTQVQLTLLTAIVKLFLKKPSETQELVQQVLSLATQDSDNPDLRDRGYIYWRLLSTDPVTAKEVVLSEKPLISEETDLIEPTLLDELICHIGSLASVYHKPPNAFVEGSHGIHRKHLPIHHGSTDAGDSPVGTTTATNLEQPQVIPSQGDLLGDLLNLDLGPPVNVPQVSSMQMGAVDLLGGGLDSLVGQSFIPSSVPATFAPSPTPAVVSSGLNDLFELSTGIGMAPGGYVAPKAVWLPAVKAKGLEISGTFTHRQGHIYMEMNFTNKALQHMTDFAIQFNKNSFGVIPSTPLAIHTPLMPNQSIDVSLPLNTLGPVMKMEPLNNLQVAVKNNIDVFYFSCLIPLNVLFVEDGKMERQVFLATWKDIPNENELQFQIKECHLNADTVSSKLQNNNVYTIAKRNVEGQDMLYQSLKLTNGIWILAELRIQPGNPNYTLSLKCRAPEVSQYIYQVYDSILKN
structure (smiles),measurement,setting,value
O=C1NC(=O)N(Cc2ccco2)C(=O)/C1=C/c1ccc(-c2cccc([N+](=O)[O-])c2)o1,GFP response vs DMSO,[1],102% (inactive)
same,GFP response vs DMSO,[1]; [15],102%
same,GFP response vs DMSO,[1]; [16],96.7%
same,GFP response relative to DMSO,[2],167% (active)
same,GFP response relative to DMSO,[2]; [17],151%
same,GFP response relative to DMSO,[2]; [18],176%
same,"GFP response, % of DMSO",[3],93% (inactive)
same,"GFP response, % of DMSO",[3]; [15],95.6%
same,"GFP response, % of DMSO",[3]; [16],85.8%
CN1C(=O)NC(=O)/C(=C\C=C\c2ccccc2[N+](=O)[O-])C1=O,GFP response vs DMSO,[1],102% (inactive)
same,GFP response vs DMSO,[1]; [15],90.4%
same,GFP response vs DMSO,[1]; [16],93.5%
same,GFP response relative to DMSO,[2],107% (inactive)
same,GFP response relative to DMSO,[2]; [17],103%
same,GFP response relative to DMSO,[2]; [18],112%
same,"GFP response, % of DMSO",[3],84.7% (inactive)
same,"GFP response, % of DMSO",[3]; [15],96.8%
same,"GFP response, % of DMSO",[3]; [16],70.8%
O=c1[nH]c(=O)n(Cc2ccc(F)cc2)c(O)c1C=NCCN1CCCCC1,GFP response vs DMSO,[1],96.9% (inactive)
same,GFP response vs DMSO,[1]; [15],97%
same,GFP response vs DMSO,[1]; [16],94.8%
same,GFP response relative to DMSO,[2],95.3% (inactive)
same,GFP response relative to DMSO,[2]; [17],94.4%
same,GFP response relative to DMSO,[2]; [18],94.4%
same,"GFP response, % of DMSO",[3],95.8% (inactive)
same,"GFP response, % of DMSO",[3]; [15],97.6%
same,"GFP response, % of DMSO",[3]; [16],94.9%
O=C1NC(=O)N(CCc2ccc(F)cc2)C(=O)/C1=C/c1ccco1,GFP response vs DMSO,[1],98% (inactive)
same,GFP response vs DMSO,[1]; [15],99.4%
same,GFP response vs DMSO,[1]; [16],97%
same,GFP response relative to DMSO,[2],104% (inactive)
same,GFP response relative to DMSO,[2]; [17],106%
same,GFP response relative to DMSO,[2]; [18],104%
same,"GFP response, % of DMSO",[3],98.4% (inactive)
same,"GFP response, % of DMSO",[3]; [15],100%
same,"GFP response, % of DMSO",[3]; [16],93.7%
Cc1ccc(/C=C2\C(=O)NC(=O)N(CC3CCCO3)C2=O)s1 (configuration not stated),GFP response vs DMSO,[1],92.7% (inactive)
same,GFP response vs DMSO,[1]; [15],95.9%
same,GFP response vs DMSO,[1]; [16],94.8%
same,GFP response relative to DMSO,[2],102% (inactive)
same,GFP response relative to DMSO,[2]; [17],102%
same,GFP response relative to DMSO,[2]; [18],104%
same,"GFP response, % of DMSO",[3],82.6% (inactive)
same,"GFP response, % of DMSO",[3]; [15],86.2%
same,"GFP response, % of DMSO",[3]; [16],79.5%
C#CCOc1cc(C2C3=C(COC3=O)Nc3cc4c(cc32)OCO4)ccc1OC (configuration not stated),GFP response vs DMSO,[1],102% (inactive)
same,GFP response vs DMSO,[1]; [15],100%
same,GFP response vs DMSO,[1]; [16],103%
same,GFP response relative to DMSO,[2],113% (inactive)
same,GFP response relative to DMSO,[2]; [17],106%
same,GFP response relative to DMSO,[2]; [18],114%
same,"GFP response, % of DMSO",[3],107% (inactive)
same,"GFP response, % of DMSO",[3]; [15],103%
same,"GFP response, % of DMSO",[3]; [16],107%
CN1CCN(c2ccc([N+](=O)[O-])c(Sc3ccccn3)c2)CC1,GFP response vs DMSO,[1],98.4% (inactive)
same,GFP response vs DMSO,[1]; [15],98.9%
same,GFP response vs DMSO,[1]; [16],99.5%
same,GFP response relative to DMSO,[2],95.4% (inactive)
same,GFP response relative to DMSO,[2]; [17],96%
same,GFP response relative to DMSO,[2]; [18],95.1%
same,"GFP response, % of DMSO",[3],103% (inactive)
same,"GFP response, % of DMSO",[3]; [15],103%
same,"GFP response, % of DMSO",[3]; [16],102%
Cc1c2ccncc2c(C)c2c1[nH]c1ccccc12,double positive events,[4],61%
same,vesicle binding response,[4],710% (inactive)
same,superoxide response (% of plate),[5],84.9% (inactive)
same,aptamer binding inhibition,[6],-5% (inactive)
same,inhibition,[7],5.87% (inactive)
same,response,[8],-2.57% (inactive)
same,binding (% of control),[9],180% (inactive)
same,inhibition,[10],2.4% (inactive)
same,inhibition,[11],2.8% (inactive)
same,inhibition,[12],2% (inactive)
same,efflux inhibition (fraction of control),[13],0.3 (inactive)
same,differentiation response,[14],18% (inactive)
NC(N)=NC(N)=NCCc1ccccc1,inhibition,[10],-1% (inactive)
same,inhibition,[11],-0.8% (inactive)
